Test results from PMC4336329 (PLoS ONE, 2015).
Out of some 310,000 compounds screened, about 14,000 (4.5%) showed an effect of 50% or more. The effect is printed as a negative number. Many of the other results were omitted from the sample, so strong results are more common in it than they were.

Molecular target: human ether-à-go-go-related gene (hERG) potassium channel (human, UniProt Q12809)
Assay: primary screen, population patch clamp on CHO cells stably expressing hERG; higher = less effect of the substance
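Further: peak tail current of the secondary pulse compared with the same well before compound.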

human ether-à-go-go-related gene (hERG) potassium channel, sequence (Q12809 whole entry, looked up): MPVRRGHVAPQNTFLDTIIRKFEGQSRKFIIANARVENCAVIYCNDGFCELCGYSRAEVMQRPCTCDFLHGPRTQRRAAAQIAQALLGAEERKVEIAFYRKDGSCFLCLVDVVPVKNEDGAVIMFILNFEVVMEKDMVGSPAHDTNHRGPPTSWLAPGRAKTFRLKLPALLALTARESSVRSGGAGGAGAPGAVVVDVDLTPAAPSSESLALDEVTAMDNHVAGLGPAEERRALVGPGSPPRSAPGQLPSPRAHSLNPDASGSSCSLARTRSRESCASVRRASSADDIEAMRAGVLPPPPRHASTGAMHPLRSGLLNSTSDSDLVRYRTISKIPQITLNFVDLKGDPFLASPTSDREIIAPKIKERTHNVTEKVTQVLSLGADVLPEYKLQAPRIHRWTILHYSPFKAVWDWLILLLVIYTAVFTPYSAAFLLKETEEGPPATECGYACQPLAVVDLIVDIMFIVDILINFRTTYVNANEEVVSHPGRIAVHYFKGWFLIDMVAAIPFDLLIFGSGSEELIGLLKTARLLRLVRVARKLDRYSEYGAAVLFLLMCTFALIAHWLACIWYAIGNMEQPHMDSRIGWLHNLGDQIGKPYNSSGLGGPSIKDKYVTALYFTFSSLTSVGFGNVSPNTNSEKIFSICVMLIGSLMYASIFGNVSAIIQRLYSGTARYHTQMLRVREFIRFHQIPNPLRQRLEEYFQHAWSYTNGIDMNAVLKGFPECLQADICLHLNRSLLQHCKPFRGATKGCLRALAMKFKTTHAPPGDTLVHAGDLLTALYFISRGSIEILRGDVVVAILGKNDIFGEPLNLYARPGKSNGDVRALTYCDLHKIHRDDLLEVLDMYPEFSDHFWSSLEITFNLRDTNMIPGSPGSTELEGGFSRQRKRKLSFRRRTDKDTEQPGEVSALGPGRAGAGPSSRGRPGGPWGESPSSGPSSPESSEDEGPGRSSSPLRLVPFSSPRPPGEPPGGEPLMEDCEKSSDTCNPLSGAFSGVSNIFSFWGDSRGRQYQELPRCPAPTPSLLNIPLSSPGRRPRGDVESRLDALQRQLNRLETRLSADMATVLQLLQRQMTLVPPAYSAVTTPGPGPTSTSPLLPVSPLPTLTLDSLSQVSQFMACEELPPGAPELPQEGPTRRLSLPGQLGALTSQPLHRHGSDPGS

Row | SMILES | hERG current change (%, negative = inhibition) at 10uM [%]
1 | CCN1CCC2(CCN(C(=O)c3cc(COc4cc(C)ccc4C)on3)C2)C1 (stereo not shown) | -54.8
2 | CC(=O)Nc1cccc(NC(=O)C(F)(F)F)c1 | 21.2
3 | O=C(c1ccccc1)N1CCN(c2ncnc3c2cnn3-c2ccccc2)CC1 | -18
4 | Cn1c(-c2ccc3c(c2)OCO3)cnc1NCc1cccc(Cl)c1.O=C(O)C(=O)O | -74
5 | Cc1ccc(S(=O)(=O)N2CC(=O)NC(=O)C2)cc1 | 6.07
6 | O=C(CCS(=O)(=O)c1cccc2nonc12)Nc1cccc2c1CCCC2 | 4.5
7 | Clc1ccc(Nc2ccc(-n3ccnc3)nn2)cc1Cl | -9.9
8 | CNCCOc1ccc(Cl)c(Cl)c1.O=C(O)C(=O)O | 12.8
9 | CCOCc1nnc(NC(=O)CSCc2ccccc2)s1 | -1.7
10 | CCOC(=O)C1(CCc2ccccc2)CCN(C(=O)CCn2cnnn2)CC1 | -43.2
11 | COc1cccc(CNC(=O)CCCn2nc(C)c3c(C)n(-c4ccccc4)nc3c2=O)c1 | -10
12 | COc1ccc2ccccc2c1CNCc1ccccn1.Cl | -51.8
13 | CN(CC(O)COCc1cccs1)C1CCCCC1 (stereo not shown) | -12.1
14 | COc1ccc(-c2nc(Cn3c(SCc4ccc(F)cc4)nc4ccncc43)c(C)o2)cc1OC | -55.6
15 | O=C(CN(Cc1ccco1)C(=O)Cn1nnc(-c2cccs2)n1)NCc1ccccc1 | -51.7
16 | O=C(c1cnn2c(C(F)(F)F)cc(-c3ccc(F)cc3)nc12)N1CCc2ccccc2C1 | -3.83
17 | O=C1CC2(CCCC2)Oc2ccc(F)cc21 | -8.58
18 | CCOc1ccccc1CNC(=O)CCC(=O)N1Cc2ccccc2Oc2ncccc21 | -3.62
19 | Cn1c(-c2ccc3c(c2)OCO3)cnc1N | -16.5
20 | COc1cc(/C=C(\C#N)c2nc3c(s2)CC(C)CC3)ccc1O (stereo not shown) | 10.1
21 | CCCCN1C=C(C(=O)OC)C(c2ccccc2C(F)(F)F)C(C(=O)OC)=C1 | -1.84
22 | CCCn1c(SCC(=O)N2CCN(c3ccc(OC)cc3)CC2)nc2c1c(=O)n(C)c(=O)n2C | -36

Row | SMILES | hERG current change (%, negative = inhibition) at 10uM [%]
23 | OCCCn1c(CCNc2nc(-c3ccc(F)cc3)cs2)nc2cc(C(F)(F)F)ccc21 | -32.3
24 | O=C(NN=C1CCCC1)c1cccc(O)c1 | 8.96
25 | O=C(CC12CC3CC(CC(C3)C1)C2)NC1CC1 | 23.2
26 | CCn1c(SCC(=O)Nc2cc(C)on2)nnc1-c1ccc(S(=O)(=O)N2CCCC2)cc1 | -1.7
27 | Cc1cc(C(=O)N2CCCC(N3CCN(c4cccc(C(F)(F)F)c4)CC3)C2)c(C)o1 (stereo not shown) | -23.2
28 | O=C(COc1ccc(Cl)cc1)Nc1ccc2oc(=O)ccc2c1 | 3.7
29 | CC1CC(=O)N(CC(=O)Nc2cccc(F)c2)c2ccccc2S1(=O)=O (stereo not shown) | -4.3
30 | COc1ccc(OCc2cc(C(=O)N3CCN(CC(=O)N(C)C)CC3)no2)c(Cl)c1 | -13.4
31 | O=[N+]([O-])c1ccc(S(=O)(=O)Nc2ccc(-c3ccc(N4CCCC4)nn3)cc2)cc1 | -8.67
32 | Cc1ccccc1OCCC(=O)OCC(=O)N1CCN(S(=O)(=O)c2ccc(Cl)cc2)CC1 | -13.1
33 | Cc1nc2sccn2c(=O)c1CCN1CCC(=C(c2ccccc2)c2ccc(F)cc2)CC1 | -78
34 | COCc1[nH]nc2c1C(C1C=CCCC1)C(C#N)=C(N)O2 (stereo not shown) | -8.37
35 | CN(C(=S)Nc1ccc(F)cc1)C(c1ccccc1)c1ccccc1 | 11.1
36 | NC(=O)CC(NC(=O)Cc1ccc(Br)cc1)c1ccc(N2CCc3ccccc3C2)c([N+](=O)[O-])c1 (stereo not shown) | -2.08
37 | CCOC(=O)C1(CCOc2ccccc2)CCN(S(=O)(=O)N(C)C)CC1 | -1.79
38 | COc1ccc2oc(C(=O)CCC(=O)O)c(N)c2c1 | 4.93
39 | Cc1cc([N+](=O)[O-])cc(C)c1OCC(=O)N/N=C/c1ccc(OC(=O)c2ccccc2Br)cc1 | 4.23
40 | COc1ccc(C(=O)C2CCCN(Cc3ccc4c(c3)OCCO4)C2)cc1F (stereo not shown) | -74.7
41 | COc1ccc(NC(=O)N2CCCC2C(=O)NCC2CCCCC2)cc1 (stereo not shown) | 0.904
42 | COC(=O)CN1C(=O)[C@@H]2[C@H](C1=O)[C@@H]1CC(C(=O)OC)=C[C@@H](C(=O)OC)[C@@H]3C1=C(C(=O)[C@@]3(C)NC(=O)c1ccccc1)[C@@H]2C | -2.29
43 | CCOc1ccc(CN2CCN(Cc3ccsc3)C(CCO)C2)cc1CO (stereo not shown) | -39.4
44 | Cl.O=C(/C=C/c1ccccc1)Nc1ccc(N2CCCCC2)cc1 | 5.7

Row | SMILES | hERG current change (%, negative = inhibition) at 10uM [%]
45 | Cc1nnc(-c2ccc(N3CCCCCC3)c([N+](=O)[O-])c2)o1 | -4.52
46 | O=C1NC2(CCCCCC2)C(=O)N1Cc1ccc(Br)cc1 | 4.06
47 | Cc1ccc(-c2nnc(OCc3nc4ccccc4n3C)c3ccccc23)cc1 | -12
48 | CN1CCN(Cc2nc3ccccc3c(=O)n2Cc2nc(-c3ccc4ccccc4c3)cs2)CC1 | -6.55
49 | Cc1cc(C)cc(-n2c3nc4ccccc4nc3c3c(=O)n(Cc4ccco4)cnc32)c1 | 6.26
50 | CCN(CC)CCOC(=O)c1c(C)oc2ccc(OC)cc12.Cl | -36.6
51 | CN(Cc1cccc(Cl)c1Cl)c1ccc(S(=O)(=O)N2CCCCC2)cc1[N+](=O)[O-] | 5.82
52 | COc1ccc(/C=N/NC(=O)CSc2ccccn2)cc1OC | 2.42
53 | O=C(C1=C[C@H](c2ccc3c(c2)OCO3)C[C@H](OCCCCO)O1)N1CCOCC1 | -1.14
54 | COc1ccc(-c2csc(COC(=O)C(C)(C)C)n2)cc1 | 18
55 | CC(C)COc1ccc(C(=O)Nc2ccc(N3CCOCC3)cc2N2CCOCC2)cc1 | 1.07
56 | COc1cc(C(=O)NC2CCN(Cc3ccccc3)CC2)cc(Cl)c1OC | -44.3
57 | Cc1ccc(S(=O)(=O)N(C)CC(=O)NCCCn2ccnc2)cc1 | 9.92
58 | COc1ccc2cnn(-c3ccc(OC(F)(F)Cl)cc3)c(=O)c2c1OC | 6.28
59 | O=C(NCc1ccccc1)C1c2ccccc2Oc2ccccc21 | 7.83
60 | COc1ccc(NC(=O)CN(C)CC(=O)Nc2sc3c(c2C#N)CCC3)cc1 | 0.0459
61 | CCC(C)(C)NC(=O)C(C(C)C)N(CC1CCCO1)C(=O)CNS(=O)(=O)c1ccccc1 (stereo not shown) | -2.21
62 | CCCS(=O)(=O)N1CCC(C(=O)NCCc2ccccc2)CC1 | 1.42
63 | CCc1ccc(OCC(=O)Nc2ccc(S(=O)(=O)N3CCCC3)cc2)c(Br)c1 | -4.25
64 | CSc1nc(C(=O)N2CCc3c([nH]c4ccccc34)C2c2ccccn2)cs1 (stereo not shown) | -4.85
65 | CC(=O)Oc1ccc2ccccc2c1C(NC(=O)Cc1ccccc1)c1ccccc1Cl (stereo not shown) | 7.9
66 | O=C(Nc1ccccc1)N1CCC(O)(c2cccc(C(F)(F)F)c2)CC1 | -6.72

Row | SMILES | hERG current change (%, negative = inhibition) at 10uM [%]
67 | COc1cccc(NC(=O)c2ccccc2-c2ccccc2C(=O)O)c1 | 10.1
68 | COc1ccc(-c2cn3c(C)c(C(=O)N4CCN(c5ccc(F)cc5)CC4)sc3n2)cc1 | 1.07
69 | O=C(O)COc1ccccc1/C=N/NC(=O)CN1CCN(Cc2ccccc2Cl)CC1 | -0.129
70 | COc1ccc(NC(=O)CN2CCN(CC(=O)Nc3ccccc3Cl)CC2)c(OC)c1 | -78
71 | CC(=O)Nc1ccc(SC[C@H](c2ccccc2)N2CCN(CCc3ccccc3)CCC2=O)cc1 | -75.1
72 | CN(Cc1ccccc1)C(=O)CCC1CCN(S(=O)(=O)N(C)C)CC1 | -18.4
73 | Cc1nc(C)n(C(C)CNS(=O)(=O)c2ccc(Cl)cc2)n1 (stereo not shown) | 13.9
74 | Cc1ccccc1NC(=O)NCC1CCN(C(=O)OC(C)(C)C)CC1 | -19.6
75 | Cc1nc(C)c(C(=O)C2=C(O)C(=O)N(CCN3CCOCC3)C2c2cccs2)s1 (stereo not shown) | 5.12
76 | COc1cc(OC)c(NC(=O)CCNC(=O)Cn2ccc3ccccc3c2=O)cc1Cl | 7.45
77 | O=C(C1=C[C@@H](c2ccc(Br)cc2)C[C@@H](OCCCCO)O1)N1CCN(Cc2ccc3c(c2)OCO3)CC1 | -55.3
78 | Cc1ccc(S(=O)(=O)N2CCCC(C(=O)N(Cc3cccs3)C3CC3)C2)cc1 (stereo not shown) | -67.7
79 | Cc1ccccc1Nc1nnc(-c2ccc(C(=O)NCCO)cc2)c2ccccc12 | -65.9
80 | O=C(Nc1cccc(-c2nnc(-c3ccccc3)o2)c1)C1CC1 | -19.3
81 | COc1ccc(C(=O)c2c[nH]c(C(=O)NCCCn3ccnc3)c2)cc1 | 0.775
82 | Cn1nnnc1SCC(=O)N1CCOCC1 | 16.2
83 | CC(C)[C@H](NC(=O)c1c(F)cccc1F)C(=O)N1CCN(c2ccc(F)cc2)CC1 | -54.2
84 | c1ccc2c(CN3CCOCC3)c[nH]c2c1 | 15.1
85 | CCOc1ccc(N2C(=O)Nc3ccc(Br)cc3C2(O)C(=O)NC(C)C)cc1 (stereo not shown) | 8.92
86 | CC(C)(C)OC(=O)N1CCOCCOCCN(C(=O)OC(C)(C)C)CCOCCOCC1 | 7
87 | COc1cccc(NC(=S)N(Cc2ccccn2)Cc2ccccc2Cl)c1 | 5.73
88 | Cl.c1coc(Cn2nnnc2CN2CCN(C3CCCCC3)CC2)c1 | -41.4
